Screening results (PubChem)
Hits are enriched below; roughly 4% of the tested compounds scored in any of these assays.
Rv3671c inh = Rv3671c serine protease inhibitors, primary screen, biochemical, fluorescence polarization, M. tuberculosis H37Rv; P9WHR9; 320,000 tested, 0.048% active; inhibition, % at 5.96 µM; in the data active = inhibition above about 38%;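 also: extracellular domain of Rv3671c used as enzyme; 0% = enzyme with DMSO and 100% = no enzyme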
GDH-TPI counter-1 = GDH-TPI coupling enzyme inhibitors, primary screen, artefact control for M. tuberculosis FBA inhibitor project, biochemical, absorbance, full deck. inhibition, % at 4.8 µM. GDH-TPI coupled enzyme counterscreen, NADH absorbance. 360,000 tested, 1.2% active; in the data active = inhibition above about 30%;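 also: 0% = DMSO wells and 100% = wells lacking the enzyme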
RecA splice inh = Mtb RecA intein splicing inhibitors, primary screen, biochemical, fluorescence, HTS. Protein RecA (Mycobacterium tuberculosis (strain ATCC 25618 / H37Rv)), P9WHJ3. cell-free RecA intein splicing. inhibition, % (test concentration not listed). 290,000 tested, 0.75% active; in the data active = inhibition above about 30%; inconclusive = no clear call, values can overlap the other calls;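 also: 0% = vehicle wells and 100% = reference inhibitor control wells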
Mtb UGM inh = M. tuberculosis UGM enzyme inhibitors, primary screen, biochemical, fluorescence polarization, single point; UDP-galactopyranose mutase (Mycobacterium tuberculosis (strain ATCC 25618 / H37Rv)), …; purified UGM, fluorescence polarization probe displacement; inhibition, % at 10 µM; 320,000 tested, 0.06% active; in the data active = inhibition above about 10%, passing the limit was not always enough; inconclusive = no clear call, values can overlap the other calls
Mtb FBA inh = Mtb FBA enzyme inhibitors, primary screen, biochemical, fluorescence, strain H37Rv; 360,000 tested, 2.3% active; purified M. tuberculosis FBA, fluorescence read-out; inhibition, % at 1 µM;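 also: 0% = vehicle and 100% = reference inhibitor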
Mtb bLac sens = beta-lactam sensitization of Mtb H37Rv, H37Rv; M. tuberculosis H37Rv growth with meropenem, percent inhibition; inhibition, % at 25 µM; 330,000 tested, 0.27% active; call rule not given here;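 also: growth measured after seven days incubation then overnight dye step; 0% = bacteria only wells and 100% = bacteria with antibiotic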
Mtb FBA inh conf = M. tuberculosis aldolase blockers, biochemical, fluorescence, strain H37Rv, confirmation; shares compounds with Mtb FBA inh; purified M. tuberculosis FBA, fluorescence read-out; inhibition, % at 1 µM; 5,600 tested, 78% active;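 also: 0% = vehicle wells and 100% = reference inhibitor wells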
GDH-TPI counter-2 = GDH-TPI coupling enzyme inhibitors, artefact control for M. tuberculosis FBA inhibitor project, biochemical, fluorescence, high throughput. shares compounds with Mtb FBA inh. GDH-TPI coupled enzyme counterscreen. inhibition, % at 1 µM. 5,600 tested, 81% active. AID 652141, 2013; in the data active = inhibition above about 10%
* marks the source's active call; other numbers are inactive results; i = inactive; u = inconclusive; x = no result given; + = active, no number. Rule as the data show it, unless noted: active = inhibition above about 27%; inactive = the rest.

SMILES	Rv3671c inh	GDH-TPI counter-1	RecA splice inh	Mtb UGM inh	Mtb FBA inh	Mtb bLac sens	Mtb FBA inh conf	GDH-TPI counter-2
Cc1oc(-c2cccs2)nc1CSCC(=O)N1CCC2(CC1)OCCO2	2	-6	x	2	28*	-11	164*	144*
Cc1csc2ncc(C(=O)NC(C)c3ccccc3)c(=O)n12 (configuration not stated)	-3	22	1	3	63*	-8	199*	159*
COc1cc(NC(=O)Nc2ccc(Cl)c(Cl)c2)c(C(=O)O)cc1OC	16	5	0	-1	104*	3	49*	47*
CN(C)C(=O)COc1ccc2c3c(c(=O)oc2c1)CCCC3	2	15	0	1	61*	1	107*	84*
Cc1cc2nc(-c3ccc(SCC(=O)N4CCOCC4)nc3)[nH]c2cc1C	-10	31*	-6	-3	54*	80	57*	50*
O=C(Oc1ccc(Br)cc1)c1cncc(Br)c1	0	3	10	-1	2	4	x	x
COc1ccc(OC)c(/C=N/NC(=O)C(O)c2ccccc2)c1 (configuration not stated)	4	15	-3	0	101*	2	82*	62*
Cc1cccc(OCCCCCN2CCOCC2)c1C	1	-6	-1	-2	-1	0	x	x
CCOC(=O)c1cc2nc(-c3ccco3)cc(C(F)(F)F)n2n1	-11	7	-18	3	28*	17	+	+
NC(c1csc(NC(=O)Nc2ccccc2Cl)n1)C1CCCCC1 (configuration not stated)	x	0	x	x	-2	x	x	x
CCN(CC)S(=O)(=O)c1cccc(C(=O)N/N=C/c2ccc(N3CCOCC3)cc2)c1	-3	26	-2	0	28*	8	-4	-2
[O-][N+](=Cc1ccccc1)c1ccc(Cl)cc1	x	3	x	x	0	x	x	x
Cc1cc(=O)oc2ccc(OCC(=O)NCc3ccco3)cc12	-3	5	-2	0	7	-6	x	x
O=C(CSc1ccccn1)Nc1ccc2c(c1)CCC2	3	1	1	1	-2	-2	x	x
Cc1nc2c(C(=O)N3CCOCC3)cnn2c(C)c1Cc1ccc(Cl)cc1	-5	20	3	1	38*	3	200*	171*
COc1ccc2oc(C(=O)NC(C)c3ccccn3)c(C)c2c1 (configuration not stated)	-4	3	x	1	33*	-2	94*	83*
CCCc1cc(=O)oc2cc(C)cc(OCC(=O)NC(Cc3ccc(Cl)cc3)C(=O)O)c12 (configuration not stated)	-2	5	-3	0	70*	-5	3	0
O=C(COC(=O)Cn1cnc2ccccc21)NCCc1ccc(Cl)cc1	-7	-3	0	-1	56*	-2	46*	36*
Cc1ccc(-c2onc(C)c2C)cc1S(=O)(=O)N1CC(C)Oc2ccccc21 (configuration not stated)	-15	-1	12	-4	-4	u	x	x
CC1(C)CC(=O)C(C=Nc2ccc(O)cc2)=C(O)C1	-1	14	-6	1	-3	-8	x	x
CCN(CC)CCCNc1cc2n(c(=O)n1)CCc1cc(OC)c(OC)cc1-2	0	17	-2	3	41*	-8	-5	-6
CCC(C)(O)c1[nH]c2ccc(C#N)cc2c1C (configuration not stated)	-8	18	-3	0	6	-8	x	x
N=c1c(C(=O)NCc2ccccc2)cc2c(=O)n3ccccc3nc2n1CCCN1CCOCC1	2	10	x	1	79*	-1	2	-4
CS(=O)(=O)Nc1ccc(C2=NN(C(=O)c3ccccc3)C(c3cccs3)C2)cc1 (configuration not stated)	-1	17	5	-1	3	46	x	x
CCc1nc2ccccc2c(C(=O)OCC(=O)Nc2ccc(NC(C)=O)cc2)c1C	4	9	x	1	2	-7	x	x
